USP8 inh = inhibitors of human USP8 deubiquitinase; purified USP8, Ub-rhodamine cleavage fluorescence, 30 min; AID 1645853, 2021; Ubiquitin carboxyl-terminal hydrolase 8 (Homo sapiens), P40818; actives 4.2% (n = 47,000); inhibition, % at 20 µM
USP7 inh = inhibitors of human USP7 deubiquitinase | inhibition, % at 20 µM | actives 0.3% (n = 47,000) | Ubiquitin carboxyl-terminal hydrolase 7 (Homo sapiens), Q93009 | purified USP7, Ub-rhodamine cleavage fluorescence | AID 1645854, 2021
USP10 block = inhibitors of human USP10 deubiquitinase; AID 1645856, 2021; purified USP10, Ub-rhodamine fluorescence, 60 min; inhibition, % at 20 µM; Ubiquitin carboxyl-terminal hydrolase 10 (Homo sapiens), Q14694; actives 1.1% (n = 47,000)
Target sequence (Q14694 whole entry, looked up): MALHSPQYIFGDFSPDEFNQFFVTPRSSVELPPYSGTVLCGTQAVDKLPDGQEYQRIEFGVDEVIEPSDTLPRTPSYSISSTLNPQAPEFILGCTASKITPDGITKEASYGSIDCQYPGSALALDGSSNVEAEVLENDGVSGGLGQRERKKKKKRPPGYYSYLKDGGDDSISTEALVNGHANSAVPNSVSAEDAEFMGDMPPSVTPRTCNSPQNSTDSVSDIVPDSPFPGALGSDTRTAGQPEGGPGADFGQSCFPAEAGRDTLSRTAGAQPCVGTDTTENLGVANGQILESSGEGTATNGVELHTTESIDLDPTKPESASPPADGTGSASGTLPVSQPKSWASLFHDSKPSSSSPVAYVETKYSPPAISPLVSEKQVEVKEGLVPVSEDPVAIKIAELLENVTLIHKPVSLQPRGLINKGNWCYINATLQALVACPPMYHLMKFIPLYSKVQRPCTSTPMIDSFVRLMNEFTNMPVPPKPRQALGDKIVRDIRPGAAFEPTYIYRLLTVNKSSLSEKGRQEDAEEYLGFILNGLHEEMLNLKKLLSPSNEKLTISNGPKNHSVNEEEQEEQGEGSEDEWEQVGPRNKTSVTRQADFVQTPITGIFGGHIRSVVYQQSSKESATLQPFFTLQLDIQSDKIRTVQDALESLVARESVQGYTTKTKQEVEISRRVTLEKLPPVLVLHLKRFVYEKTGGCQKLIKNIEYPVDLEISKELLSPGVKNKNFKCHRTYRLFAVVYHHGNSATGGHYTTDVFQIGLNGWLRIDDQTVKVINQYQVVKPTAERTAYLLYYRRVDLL
UCHL1 block = inhibitors of human UCHL1 deubiquitinase; purified UCHL1, Ub-rhodamine cleavage fluorescence; inhibition, % at 20 µM; actives 0.2% (n = 47,000); AID 1645859, 2021
Hits are given with their value. Only some compounds are listed: those with a hit (about 4.6% of all), similar ones and a draw of the others. No stated cut-off is given here; in the data, active means inhibition above about 30%; inactive means the rest.

What do the screens show for `COc1ccc2[nH]cc(CCNC(=O)C3CCCCC3)c2c1`?
USP8 inh: inactive; USP7 inh: inactive; USP10 block: inactive; UCHL1 block: inactive

Results for O=C(CSc1n[nH]c(-c2cc(Br)ccc2O)n1)NCCc1ccccc1 ?
USP8 inh: 81; USP7 inh: inactive; USP10 block: inactive; UCHL1 block: inactive

How did COc1ccccc1CNC(=O)c1cccc(Nc2nc3ccccc3n3cnnc23)c1 do in these assays?
USP8 inh: inactive; USP7 inh: inactive; USP10 block: inactive; UCHL1 block: inactive

Results for O=C(Cn1c(=O)[nH]c2ccccc2c1=O)NCc1ccccc1Cl ?
USP8 inh: 55; USP7 inh: inactive; USP10 block: inactive; UCHL1 block: inactive

Results for O=C(Cn1cnc2cc([N+](=O)[O-])ccc2c1=O)NCc1ccc2c(c1)OCO2 ?
USP8 inh: 39; USP7 inh: inactive; USP10 block: inactive; UCHL1 block: inactive

What do the screens show for `CCN1CCN(C(=O)Cn2c(=O)[nH]c3c(-c4ccccc4)c[nH]c3c2=O)CC1`?
USP8 inh: inactive; USP7 inh: inactive; USP10 block: inactive; UCHL1 block: inactive

What do the screens show for `Cc1ccccc1Cn1c(=O)n(CCC(=O)NCc2ccco2)c(=O)c2ccccc21`?
USP8 inh: 38; USP7 inh: inactive; USP10 block: inactive; UCHL1 block: inactive

What do the screens show for `COc1cccc(C(=O)NCc2[nH]nc3ccccc23)c1`?
USP8 inh: 84; USP7 inh: inactive; USP10 block: inactive; UCHL1 block: inactive

How did O=C(Cn1ncc2c(=O)oc3ccccc3c21)NCc1ccc2c(c1)OCO2 do in these assays?
USP8 inh: 42; USP7 inh: inactive; USP10 block: inactive; UCHL1 block: inactive

What do the screens show for `CCOCCCN(C(=O)C1COc2ccccc2O1)C(C(=O)NC1CCCCC1)c1ccccc1` (stereo not drawn)?
USP8 inh: inactive; USP7 inh: inactive; USP10 block: inactive; UCHL1 block: inactive

What do the screens show for `Cc1ccccc1C(=O)c1ccc(C(=O)NC2CCCCCC2)[nH]1`?
USP8 inh: 41; USP7 inh: inactive; USP10 block: inactive; UCHL1 block: inactive

What do the screens show for `O=C(NCc1ccccc1)c1cc(CN2CCOCC2)on1`?
USP8 inh: inactive; USP7 inh: inactive; USP10 block: inactive; UCHL1 block: inactive

Results for Cc1cc(NC(=O)CSc2nnc(-c3ccc4c(c3)OCCO4)o2)no1 ?
USP8 inh: 31; USP7 inh: inactive; USP10 block: inactive; UCHL1 block: inactive

Results for COCCCN1CCS(=O)(=O)c2c(Cl)c(F)nc(Oc3ccc(C#N)cc3)c21 ?
USP8 inh: 91; USP10 block: inactive; UCHL1 block: inactive

What do the screens show for `Cc1ccnc(NS(=O)(=O)c2ccc(NC(=O)c3ccc(S(=O)(=O)N(C)Cc4ccccc4)cc3)cc2)n1`?
USP8 inh: 40; USP7 inh: inactive; USP10 block: 42; UCHL1 block: inactive

What do the screens show for `CNC(=O)C1CN(C(=O)c2n[nH]c3c2CCCC3)CCN1C(C)C` (stereo not drawn)?
USP8 inh: inactive; USP7 inh: inactive; USP10 block: inactive; UCHL1 block: inactive

How did O=C(COC(=O)c1ccc2ccccc2n1)Nc1ccc(Cl)c(Cl)c1 do in these assays?
USP8 inh: inactive; USP7 inh: inactive; USP10 block: inactive; UCHL1 block: inactive

How did CCc1cc2c(=O)[nH]c(Cc3ccc(OC)cc3)nc2s1 do in these assays?
USP8 inh: 35; USP7 inh: inactive; USP10 block: inactive; UCHL1 block: inactive

How did Cc1cccc(N2C(=O)/C(=C\c3cc(C#N)n(C)c3C)c3ccccc3C2=O)c1 do in these assays?
USP8 inh: 56.2; USP7 inh: inactive; USP10 block: 34.6; UCHL1 block: inactive

Results for CCOCc1ccc(C(=O)N[C@H](C)c2nc3cc(-c4ccc(OC)cc4)ncn3n2)cc1 ?
USP8 inh: inactive; USP7 inh: inactive; USP10 block: 35; UCHL1 block: inactive

How did Cc1cccc(N2C(=O)N(c3ccccc3)C3CS(=O)(=O)CC32)c1 (stereo not drawn) do in these assays?
USP8 inh: inactive; USP7 inh: inactive; USP10 block: inactive; UCHL1 block: inactive

What do the screens show for `COc1ccc(-n2ccc(=O)c(-c3nc(-c4ccc(F)cc4)no3)n2)cc1`?
USP8 inh: 85; USP7 inh: inactive; USP10 block: inactive; UCHL1 block: inactive

Results for CCc1nc(SCc2nc(N)nc(Nc3ccccc3)n2)n[nH]1 ?
USP8 inh: 76.2; USP7 inh: inactive; USP10 block: inactive; UCHL1 block: inactive

How did CCn1c(=O)c2nscc2n(CC(=O)Nc2ccc(C)cc2C)c1=O do in these assays?
USP8 inh: inactive; USP7 inh: inactive; USP10 block: inactive; UCHL1 block: inactive

How did COc1ccc(N(C)C(=O)c2cc3c(=O)n(C)c4ccccc4n3n2)cc1 do in these assays?
USP8 inh: 82; USP7 inh: inactive; USP10 block: inactive; UCHL1 block: inactive

How did CC(OC(=O)c1c2c(nc3ccccc13)CCCCC2)C(=O)Nc1ccc2ccccc2c1 (stereo not drawn) do in these assays?
USP8 inh: 34.8; USP7 inh: inactive; USP10 block: inactive; UCHL1 block: inactive

Results for CCOc1ccc(S(=O)(=O)n2ccc(C)n2)c2ccccc12 ?
USP8 inh: inactive; USP7 inh: inactive; USP10 block: inactive; UCHL1 block: inactive

What do the screens show for `COc1ccc(C2=Nc3ccccc3SC(c3ccccc3)C2)cc1` (stereo not drawn)?
USP8 inh: 41; USP7 inh: inactive; USP10 block: inactive; UCHL1 block: inactive

How did CCOc1ccc2[nH]c(=O)c(-c3nc4ccc(C)cn4c3NCc3ccccc3)cc2c1 do in these assays?
USP8 inh: inactive; USP7 inh: inactive; USP10 block: 31.1; UCHL1 block: inactive

What do the screens show for `NC(=O)c1n[nH]sc1=O`?
USP8 inh: inactive; USP7 inh: inactive; USP10 block: inactive; UCHL1 block: inactive

What do the screens show for `CCC(=O)Nc1cccnc1-c1ccc(C(=O)Nc2ccc(C)cc2)cc1`?
USP8 inh: inactive; USP7 inh: inactive; USP10 block: inactive; UCHL1 block: inactive

Results for CCc1nc2c(c(=O)c3ccccc3n2C)c(=O)n1-c1ccc(C)cc1 ?
USP8 inh: 30.6; USP7 inh: inactive; USP10 block: inactive; UCHL1 block: 32.9

What do the screens show for `COc1ccccc1CN1CCCCC12Cc1ccccc1CNC2=O` (stereo not drawn)?
USP8 inh: inactive; USP7 inh: inactive; USP10 block: inactive; UCHL1 block: inactive

How did CC(=O)c1cccc(S(=O)(=O)N2CCC(C(=O)Oc3ccc(-c4nnco4)cc3)CC2)c1 do in these assays?
USP8 inh: 39; USP7 inh: inactive; USP10 block: inactive; UCHL1 block: inactive

Results for Cc1ccc(CN2Cc3cc4ccc(C)c(C)c4nc3OC2=O)o1 ?
USP8 inh: inactive; USP7 inh: inactive; USP10 block: inactive; UCHL1 block: inactive

Results for O=C(C1CC1)N1CCC(Cc2nc(-c3ccc(F)cc3)no2)CC1 ?
USP8 inh: inactive; USP7 inh: inactive; USP10 block: inactive; UCHL1 block: inactive

Results for COc1cccc(CNC(=O)c2ccc3c(=O)nc4c(-c5cccc(C)c5)n[nH]n4c3c2)c1 ?
USP8 inh: 43; USP7 inh: inactive; USP10 block: inactive; UCHL1 block: inactive

How did O=C(CSc1n[nH]c2nc3ccccc3n12)Nc1ccc2[nH]c(=O)[nH]c2c1 do in these assays?
USP8 inh: 70; USP7 inh: inactive; USP10 block: inactive; UCHL1 block: inactive

Bioassay records: PubChem BioAssay, Buhrlage Lab, Dana-Farber Cancer Institute and Novartis Institutes for BioMedical Research (Cambridge, Mass)
